Experimental data published in the supplement of paper PMC6555819.

System: LXRb homodimer (NR concentration 270 nM)
Test: PBM binding z-score (relative to random genomic background probes); higher = stronger binding; sequences stand for … in GC…GCGATTGACAGCGTAGAATGAAGG
Summary of the method: (§1)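 Regression normalization was applied to scanned fluorescence from custom Agilent 4×180K protein-binding microarrays. Before scanning, arrays were incubated 1 h with ligand-free nuclear receptor dimers, and binding was detected with antibodies against each partner (one per run). Binding z-scores use the random background probes as reference.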

Going from ATTTGTAGGTTAGGGTCATTCAGAAAGTAGGGAA to CATACAGGGACAGCTAGGCCAGAGTAGGGACGGC, the PBM binding z-score falls from 3.24 to -0.351.

First: CAAACTAGGTCACCAGGACAGTGAAGAGGTTGGA
Second: ATATGTAGCTTAGGGTCATTCAGAAAGTAGGGAA
The PBM binding z-score of the first is lower: 0.0732 for the first, 1.7 for the second.

First: CGAACTAGATCAAAGGACAGTGAAAGGCGACGTA
Second: ATCTCTAGGTAAAGTTCAGCGAAAGATCGATAGA
The PBM binding z-score of the first is lower: -0.637 for the first, 0.72 for the second.

Compared with CGCACTAGGTCAAAGGACAGTGAAAGGCGACGTA, CGAACGAGGTCAGAACAGGACAGTGAAGGATGAT is higher in PBM binding z-score: -0.151 for the first, 0.317 for the second.

Going from CGAACTAGGTCATCGAGGACAGTGAATACATTGA to CGTCCAAGGTCATAGGAGTTCAGTGAAGACAGAT, the PBM binding z-score rises from -0.0709 to 0.66.

First: CGAACTAGGTCAAAGGACAGTGAGAGGCGACGTA
Second: TCTAGTTGGTGACGGAGGTCACACACGACGGGTA
The PBM binding z-score of the first is lower: -0.441 for the first, 0.435 for the second.

Compared with CGAACTAAGTCAAAGGACAGTGAAAGGCGACGTA, CCTACTGGGTCATTCAGAGGTCATTGATCATATG is higher in PBM binding z-score: -0.704 for the first, 1.42 for the second.

First: CGAACTAGGACATCCAGGACAGTGAATACATTGA
Second: ATCGAAAAGTCGAAGGTGAGTATACCCACCCGAA
The PBM binding z-score of the first is lower: -0.407 for the first, -0.243 for the second.

First: CGAACTAGGTCAAAGGAGAGTGAAAGGCGACGTA
Second: CAAAGTAGGTCAAGAGGTCAAAGTCCGCTTCCCG
The PBM binding z-score of the first is lower: -0.486 for the first, 2.34 for the second.

Going from CGAACTAGGTCACCAGGACAGTGACGAGGTTGGA to CGAACTAAGTCACCAGGACAGTGAAGAGGTTGGA, the PBM binding z-score rises from -0.75 to -0.234.

First: ATCTCTAGGTAACAAGGTCAGTGAAAGAGAGGAC
Second: CCTACTGGGCCATACAGAGGTCATTGATCATATG
The PBM binding z-score of the first is higher: 1.16 for the first, 0.274 for the second.

First: TCTAGTTGGTTACGGAGGTCACACACGACGGGTA
Second: CGAACTAGCTCAAAGGACAGTGAAAGGCGACGTA
The PBM binding z-score of the first is higher: 1.06 for the first, -0.633 for the second.

First: CGAACTAGGTCAAAGGAAAGTGAAAGGCGACGTA
Second: CCTGGCAGGCCAGGGTCACTCAAGCATTTCGCTT
The PBM binding z-score of the first is higher: -0.265 for the first, -1.2 for the second.

Compared with ATCGAAATGTCGTGAGGTGAGTATACAGAAAGGC, ATATGTAGGTTAGGTTCATTCAGAAAGTAGGGAA is higher in PBM binding z-score: -0.00242 for the first, 1.28 for the second.

Compared with CGAACTAGGTCAAAGGACAGTGCAAGGCGACGTA, CGAACTAGGTCAAAGGACAGTGAAAGGCGACGTA is lower in PBM binding z-score: -0.463 for the first, -0.588 for the second.

Compared with AATACAGGGTCCTCGTAGGCCAGAGTACGCACAG, GCTGCTAGGTTAACTGATGGTCAGCTAAAGCTCG is lower in PBM binding z-score: -0.321 for the first, -0.9 for the second.

First: TAGCCTAGGTCAAGCGGGCCAGTATAGTGTCGGC
Second: TTACGAAGGTGAAAGGTCGTTGATGCACGCCTTG
The PBM binding z-score of the first is higher: -0.385 for the first, -0.598 for the second.

Compared with ATCGAAAGGTCGCAGGTGAGTATACCCACCCGAA, CATACCGGGTCAGCTAGGCCAGAGTAGGGACGGC is lower in PBM binding z-score: 0.436 for the first, -0.0141 for the second.

Going from CGAACTAGGGCACCAGGACAGTGAAGAGGTTGGA to ATATGTAGGTTAGGGTCATTCCGAAAGTAGGGAA, the PBM binding z-score rises from -1.24 to 1.53.

ACTCGGAGGACAAACGTCAGAGCTACGCCAGTGA gave a PBM binding z-score of -0.602.

System: PPARa:RXRa (NR concentration 270 nM, RXRa partner concentration 90 nM)
Test: as above
Summary of the method: as §1

First: ATTTGTAGGTTAGGGTCATTCAGAAAGTAGGGAA
Second: CATACAGGGACAGCTAGGCCAGAGTAGGGACGGC
The PBM binding z-score of the first is higher: 5.52 for the first, -0.533 for the second.

Compared with CAAACTAGGTCACCAGGACAGTGAAGAGGTTGGA, ATATGTAGCTTAGGGTCATTCAGAAAGTAGGGAA is lower in PBM binding z-score: 5.18 for the first, 4.7 for the second.

Compared with CGAACTAGATCAAAGGACAGTGAAAGGCGACGTA, ATCTCTAGGTAAAGTTCAGCGAAAGATCGATAGA is higher in PBM binding z-score: 1.77 for the first, 2.81 for the second.

Going from CGCACTAGGTCAAAGGACAGTGAAAGGCGACGTA to CGAACGAGGTCAGAACAGGACAGTGAAGGATGAT, the PBM binding z-score falls from 5.48 to 4.97.

First: CGAACTAGGTCATCGAGGACAGTGAATACATTGA
Second: CGTCCAAGGTCATAGGAGTTCAGTGAAGACAGAT
The PBM binding z-score of the first is lower: 4.86 for the first, 5.9 for the second.

Going from CGAACTAGGTCAAAGGACAGTGAGAGGCGACGTA to TCTAGTTGGTGACGGAGGTCACACACGACGGGTA, the PBM binding z-score falls from 5.65 to 3.65.

Compared with CGAACTAAGTCAAAGGACAGTGAAAGGCGACGTA, CCTACTGGGTCATTCAGAGGTCATTGATCATATG is higher in PBM binding z-score: 1.52 for the first, 5.41 for the second.

Going from CGAACTAGGACATCCAGGACAGTGAATACATTGA to ATCGAAAAGTCGAAGGTGAGTATACCCACCCGAA, the PBM binding z-score falls from 0.451 to 0.35.

First: CGAACTAGGTCAAAGGAGAGTGAAAGGCGACGTA
Second: CAAAGTAGGTCAAGAGGTCAAAGTCCGCTTCCCG
The PBM binding z-score of the first is lower: 5.05 for the first, 6.74 for the second.

Compared with CGAACTAGGTCACCAGGACAGTGACGAGGTTGGA, CGAACTAAGTCACCAGGACAGTGAAGAGGTTGGA is lower in PBM binding z-score: 5.17 for the first, 0.219 for the second.

Going from ATCTCTAGGTAACAAGGTCAGTGAAAGAGAGGAC to CCTACTGGGCCATACAGAGGTCATTGATCATATG, the PBM binding z-score rises from 3.22 to 3.89.

First: TCTAGTTGGTTACGGAGGTCACACACGACGGGTA
Second: CGAACTAGCTCAAAGGACAGTGAAAGGCGACGTA
The PBM binding z-score of the first is higher: 3.67 for the first, 0.188 for the second.

First: CGAACTAGGTCAAAGGAAAGTGAAAGGCGACGTA
Second: CCTGGCAGGCCAGGGTCACTCAAGCATTTCGCTT
The PBM binding z-score of the first is higher: 4.7 for the first, 3.35 for the second.

First: ATCGAAATGTCGTGAGGTGAGTATACAGAAAGGC
Second: ATATGTAGGTTAGGTTCATTCAGAAAGTAGGGAA
The PBM binding z-score of the first is lower: -0.0374 for the first, 4.1 for the second.

Compared with CGAACTAGGTCAAAGGACAGTGCAAGGCGACGTA, CGAACTAGGTCAAAGGACAGTGAAAGGCGACGTA is higher in PBM binding z-score: 5.41 for the first, 5.72 for the second.

First: AATACAGGGTCCTCGTAGGCCAGAGTACGCACAG
Second: GCTGCTAGGTTAACTGATGGTCAGCTAAAGCTCG
The PBM binding z-score of the first is lower: 0.0293 for the first, 0.846 for the second.

Going from TAGCCTAGGTCAAGCGGGCCAGTATAGTGTCGGC to TTACGAAGGTGAAAGGTCGTTGATGCACGCCTTG, the PBM binding z-score rises from 3.62 to 5.25.

First: ATCGAAAGGTCGCAGGTGAGTATACCCACCCGAA
Second: CATACCGGGTCAGCTAGGCCAGAGTAGGGACGGC
The PBM binding z-score of the first is higher: 5.01 for the first, 3.1 for the second.

First: CGAACTAGGGCACCAGGACAGTGAAGAGGTTGGA
Second: ATATGTAGGTTAGGGTCATTCCGAAAGTAGGGAA
The PBM binding z-score of the first is lower: 2.31 for the first, 5.69 for the second.

Sequence ACTCGGAGGACAAACGTCAGAGCTACGCCAGTGA has a PBM binding z-score of -0.386.
